# Assay results published in PubChem BioAssay (NCI).
# About 79,000 compounds went through this panel and 15% of them were active in at least one assay; those are over-represented in the sample as a whole. A number with no mark means an inactive call. Activity calls are given as the source filed them. Cut-off read from the data, not from the text of the source: active = growth inhibition above about 70%; inactive = the rest.
# What was measured:
# [1] = NCI Yeast Anticancer Drug Screen. Data for the rad50 strain (AID 155);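 note: 0% = growth of vehicle-only cultures of the same strain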; details: S. cerevisiae rad50 strain growth inhibition, active compounds read high
# Method in brief: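 Readout: growth inhibition relative to vehicle-treated cultures. Compound exposure was carried out in a genetically defined yeast strain deficient in DNA damage repair.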
# [2] = NCI Yeast Anticancer Drug Screen. Data for the mec2-1 strain (AID 157); details: S. cerevisiae mec2-1 strain, active compounds read high
# Method in brief: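 Using mec2-1 yeast: add compound, measure growth, express inhibition versus vehicle-treated cultures.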
# [3] = NCI Yeast Anticancer Drug Screen. Data for the sgs1 mgt1 strain (AID 161);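 note: 0% = growth of cultures given vehicle only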; details: S. cerevisiae sgs1 mgt1 strain, active compounds read high
# Method in brief: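 Growth of a repair-deficient yeast mutant was monitored after compound treatment and expressed as inhibition relative to vehicle-treated cultures.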
# [4] = NCI Yeast Anticancer Drug Screen. Data for the cln2 rad14 strain (AID 165);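 note: 0% = growth equal to vehicle treated cultures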; details: S. cerevisiae cln2 rad14 strain, active compounds read high
# Method in brief: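 Yeast strain cln2 rad14, bearing defects in cell cycle control and DNA repair, serves as the test system; values reflect growth inhibition compared with vehicle.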
# [5] = NCI Yeast Anticancer Drug Screen. Data for the bub3 strain (AID 167); details: S. cerevisiae bub3 mutant strain, active compounds read high
# Method in brief: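 Readout: yeast growth inhibition, expressed relative to vehicle-only wells. The test organism is a mutant strain from a panel with lesions in DNA repair or checkpoint genes.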
# [6] = NCI Yeast Anticancer Drug Screen. Data for the mlh1 rad18 strain (AID 175); details: S. cerevisiae mlh1 rad18 strain growth inhibition, active compounds read high
# Method in brief: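 Steps: expose repair-defective yeast to compound; measure growth; express inhibition against vehicle-treated controls.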
# [7] = at 5.0 µM (retest, dose inferred, filed as 0.5)
# [8] = at 50.0 µM (retest, dose inferred, filed as 5.0)
SMILES,"growth inhibition [1, 7]","growth inhibition [1, 8]",growth inhibition ([1]; at 50.0 µM),"growth inhibition [2, 7]","growth inhibition [2, 8]",growth inhibition ([2]; at 50.0 µM),"growth inhibition [3, 7]","growth inhibition [3, 8]",growth inhibition ([3]; at 50.0 µM),"growth inhibition [4, 7]","growth inhibition [4, 8]",growth inhibition ([4]; at 50.0 µM),"growth inhibition [5, 7]","growth inhibition [5, 8]",growth inhibition ([5]; at 50.0 µM),"growth inhibition [6, 7]","growth inhibition [6, 8]",growth inhibition ([6]; at 50.0 µM)
C=CCCCCCCCCC(=O)O (tested in a mixture with another compound),-3%,12%,23.1%,-3%,8%,63.3%,-9%,27%,53%,6%,72% (active),96.8% (active),-7%,7%,40.4%,-7%,48%,83% (active)
CCN(CCCl)c1cc(CN(C)C)cc(NC(=O)c2ccc(C(=O)Nc3cccc(N(CCCl)NN)c3)cc2)c1,-6%,91% (active),89.4% (active),-5%,98% (active),98.2% (active),10%,98% (active),-2.7%,1%,95% (active),56.2%,-16%,92% (active),97.8% (active),25%,97% (active),98.5% (active)
CCOC(=O)C(Cc1ccc(O)cc1)NCc1ccc(N(CCCl)CCCl)cc1 (configuration not stated),83% (active),83% (active),37.8%,36%,94% (active),69.1%,64%,99% (active),72.2% (active),52%,84% (active),56.7%,65%,94% (active),69.5%,80% (active),76% (active),76.7% (active)
Fc1ccc(NP(=S)(Nc2ccc(F)cc2F)Nc2ccc(F)cc2F)c(F)c1,33%,99% (active),99.2% (active),42%,99% (active),99.3% (active),39%,99% (active),99% (active),56%,99% (active),98.7% (active),26%,99% (active),98.8% (active),30%,98% (active),99.2% (active)
NP(N)(=O)Nc1ccccc1,-1%,-2%,7.75%,2%,-2%,-22.4%,-1%,-1%,-23.9%,0%,-2%,66.7%,2%,-6%,-8%,-2%,0%,3.6%
CCCCCCCCCCCCC(=O)[O][Hg][c]1ccccc1,99% (active),99% (active),99.2% (active),100% (active),100% (active),99.5% (active),100% (active),100% (active),99.5% (active),99% (active),99% (active),99.3% (active),99% (active),99% (active),100% (active),99% (active),99% (active),99.5% (active)
CCC1(CC)C(=O)[N-]C(=O)[N-]C1=O.[Au+].[Au+].c1ccc([PH+](c2ccccc2)c2ccccc2)cc1.c1ccc([PH+](c2ccccc2)c2ccccc2)cc1,99% (active),94% (active),1.75%,99% (active),97% (active),80.6% (active),99% (active),96% (active),-4.5%,95% (active),96% (active),35.1%,99% (active),90% (active),2.2%,98% (active),96% (active),4.65%
CC(C)=CC1CC(C)C2(CCC3(C)CC4C(C(=O)CC4(C)O)/C(C=O)=C\CC32)O1 (configuration not stated),99% (active),100% (active),94.5% (active),99% (active),100% (active),94.6% (active),99% (active),99% (active),95% (active),99% (active),99% (active),93.6% (active),99% (active),100% (active),94.5% (active),99% (active),100% (active),93.7% (active)
CN1CC(Br)(Br)C(=O)N(C)C1=O,18%,99% (active),89.8% (active),2%,100% (active),93.3% (active),-9%,99% (active),92.8% (active),-4%,99% (active),93.4% (active),-18%,100% (active),92.9% (active),2%,100% (active),88% (active)
